“And” between values parts separate entries of the source, which are not always exact repeats. Equal entries are not always repeated. The panel holds about 83,000 compounds, 20% with a hit somewhere; the sample as a whole holds those more often.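 Treatment: one concentration, 48 hours, 96-well format. Scoring: percent growth, with anything below 10 considered active.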
Columns and labels:
Assay in all cases: NCI-60 one-dose screen, 48 h (100 = growth as untreated, 0 = no growth, -100 = all killed)
Details in all cases: 10 µM unless noted
[1] = test system: HCT-15 colon
[2] = test system: HT29 colon
[3] = test system: SNB-75 CNS
[4] = test system: SNB-19 CNS
[5] = test system: U251 CNS
[6] = test system: PC-3 prostate
[7] = test system: SK-MEL-5 melanoma
[8] = test system: UACC-62 melanoma
[9] = test system: LOX IMVI melanoma
[10] = test system: SK-MEL-28 melanoma
[11] = test system: SK-MEL-2 melanoma
[12] = test system: EKVX NSCLC
[13] = test system: SN12C renal
[14] = test system: UO-31 renal
[15] = test system: TK-10 renal
[16] = test system: CAKI-1 renal
[17] = test system: A498 renal
[18] = test system: CCRF-CEM leukemia
[19] = test system: MOLT-4 leukemia
[20] = test system: ACHN renal

Measured: growth

CCc1ccccc1-n1[nH]c(C)c(C=N)c1=O
inactive: [1] 98.3% | [2] 114% | [3] 101% | [4] 104% | [5] 109% | [6] 94.7% | [7] 104% | [8] 101% | [9] 99.1% | [10] 110% | [11] 106% | [12] 104% | [13] 106% | [14] 90% | [15] 103% | [16] 97.3% | [17] 112% | [18] 102% | [19] 117%

Oc1ccc(O)c(-c2ccccc2)c1
inactive: [1] 22.8% | [2] 102% | [3] 58.2% | [4] 67.5% | [5] 41.4% | [6] 64.3% | [7] 42.9% | [8] 71.3% | [9] 49.3% | [10] 77.4% | [11] 72.5% | [12] 77.7% | [13] 68% | [14] 43.4% | [20] 74.1% | [16] 74.6% | [17] 132% | [18] 10.1% | [19] 20.7%

OCCS
inactive: [1] 104% | [2] 97% | [3] 91.1% | [4] 108% | [5] 95.3% | [6] 99.8% | [7] 100% | [8] 103% | [9] 96.2% | [10] 109% | [11] 108% | [12] 98.8% | [13] 107% | [14] 98% | [20] 111% | [17] 66.4% | [18] 100% | [19] 92.2%

NNc1ncnc2cccc(Cl)c12
inactive: [1] 97.8% | [2] 95% | [3] 101% | [4] 103% | [5] 95.4% | [6] 93.3% | [7] 91% | [8] 92% | [9] 94.6% | [10] 103% | [11] 95.3% | [12] 90.8% | [13] 87.6% | [14] 89.1% | [15] 99.9% | [16] 107% | [17] 108% | [18] 102% | [19] 108%

COC(=O)C(Cc1cn(C(C)=O)c2ccccc12)P(=O)(OC)OC (stereo not drawn)
inactive: [1] 103% | [2] 108% | [3] 89.5% | [4] 104% | [5] 101% | [6] 88.6% | [7] 96.8% | [8] 93.1% | [9] 92.7% | [10] 114% | [11] 102% | [12] 90.6% | [13] 97.7% | [14] 74.8% | [15] 100% | [20] 100% | [18] 110% | [19] 108%

O=[N+]([O-])c1ccc(N/N=C/C2CCCCCC2)c([N+](=O)[O-])c1
inactive: [1] 89.1% | [2] 100% | [3] 117% | [4] 102% | [5] 96.8% | [6] 79.7% | [7] 96.9% | [8] 81% | [9] 89.2% | [10] 99.7% | [11] 105% | [12] 84.9% | [13] 92% | [14] 61.2% | [15] 118% | [17] 62.7% | [18] 51.6% | [19] 77.3%

CCCC(=O)Oc1ccc2ccccc2c1
inactive: [1] 109% | [2] 103% | [3] 105% | [4] 101% | [5] 95.5% | [6] 73.1% | [7] 97.3% | [8] 100% | [9] 101% | [10] 114% | [11] 104% | [12] 101% | [13] 97% | [14] 76.8% | [20] 99% | [16] 103% | [17] 103% | [18] 90.2% | [19] 92.3%

Clc1ccc2c(c1)N(C1CCCN(Cc3ccccc3)C1)c1ccccc1S2 (stereo not drawn)
inactive: [1] 26.6% | [2] 76.7% | [3] 27.6% | [4] 41.6% | [5] 17.4% | [6] 45% | [7] 23.3% | [8] 44% | [9] 57% | [10] 56.9% | [11] 17.1% | [12] 74.4% | [13] 39.7% | [14] 66.7% | [20] 52.5% | [16] 48.7% | [17] 70.6% | [18] 39.7% | [19] 70.3%

O=C(/C=C/C=C/c1ccc2c(c1)OCO2)N1CCCCC1
inactive: [1] 101% and 95.3% | [2] 99.5% and 87.6% | [3] 112% and 99.4% | [4] 97.2% and 99.6% | [5] 95.1% and 102% | [6] 97.7% and 90% | [7] 97.7% and 97.9% | [8] 92% and 90% | [9] 97.7% and 101% | [10] 129% and 94.1% | [11] 128% and 57.5% | [12] 78.9% and 95.9% | [13] 97.9% and 100% | [14] 88.8% and 74.4% | [20] 106% | [16] 92.6% and 106% | [17] 92.7% and 83.6% | [18] 109% and 107% | [19] 98.3% and 84%

CCC/C(=N/NC(N)=O)c1ccco1
inactive: [1] 103% | [2] 93.7% | [3] 75.2% | [4] 90.1% | [5] 91.8% | [6] 86.8% | [7] 99.5% | [8] 92.7% | [9] 98.1% | [10] 97.7% | [11] 94.8% | [12] 89.7% | [13] 93% | [14] 90.6% | [15] 88.3% | [16] 92.7% | [17] 68.1% | [18] 97.8% | [19] 80.3%

C(=N\OCCc1ccccc1)/c1ccccn1
inactive: [1] 95% and 104% | [2] 112% and 97.7% | [3] 117% and 86.2% | [4] 108% and 103% | [5] 103% and 92.2% | [6] 112% and 104% | [7] 113% and 111% | [8] 110% and 107% | [9] 122% and 101% | [10] 114% and 112% | [11] 124% and 104% | [12] 115% and 106% | [13] 119% and 109% | [14] 109% and 98% | [15] 93.3% and 89.5% | [20] 110% and 107% | [17] 96.3% and 85.7% | [18] 106% and 94.6% | [19] 101% and 93.1%

OC1CCCN(Cc2ccccc2)C1 (stereo not drawn)
inactive: [1] 116% | [2] 102% | [3] 113% | [4] 92.2% | [5] 120% | [6] 97.4% | [7] 102% | [8] 91.1% | [9] 96.5% | [10] 108% | [11] 115% | [12] 116% | [13] 98.5% | [14] 88.5% | [15] 97.4% | [16] 105% | [18] 98.4% | [19] 92.5%

Nc1nc(-c2ccccn2)cc(-c2cc(-c3ccccn3)nc(N)n2)n1
inactive: [1] 97% | [2] 120% | [3] 143% | [4] 101% | [5] 109% | [6] 99.3% | [7] 105% | [8] 102% | [9] 96.5% | [10] 113% | [11] 112% | [12] 102% | [13] 108% | [14] 91.1% | [20] 110% | [16] 96.7% | [17] 156% | [18] 101% | [19] 106%

— PubChem BioAssay (NCI)
